Inconclusive results are not listed. Activity calls are given as the source filed them. Calls follow the shape of the dose curve; as a rule, active = well fitted inhibition curve with a large enough effect; inconclusive = small, poorly fitted or top-dose-only effect; inactive = flat fitted curve, though single readings scatter.
What follows are molecules tested against Dual specificity protein kinase CLK4 (Homo sapiens) (UniProt Q9HAZ1) (assay: qHTS Assay for Inhibitors of CDC-like Kinase 4 (ADP-FP Assay) (AID 1795; also: nearly all actives have a fitted effect of over 60% in size)). Conditions: Transcreener ADP fluorescence polarization; series mostly up to 50 µM.
Procedure: NIH Molecular Libraries Probe Production Centers Network [MLPCN] NIH Chemical Genomics Center [NCGC] MLPCN Grant: 1R03MH084827-01 Assay Submitter (PI): Tom Misteli NCGC Assay Overview: Clk4 (Invitrogen cat # PV3839) was assayed using ATP and the RS repeat peptide (AnaSpec cat # 61722) as substrates using Transcreener (trade mark), a competitive fluorescence polarization (FP) assay. For the present assay, we used the Orange TranscreenerTM ADP2 (BellBrooks Labs, Madison, Wis) detection system to monitor ADP production in the kinase reaction. […] This allows the ADP tracer to freely rotate leading to a decrease in the observed FP value. The amount of ADP produced can then be calculated using a calibration curve. The positive control for the assay was TG003 (Sigma-Aldrich, cat # 300801-52-9) which is a Clk4 inhibitor [2].
NCGC Assay Protocol Summary: Two uL/well of substrate-buffer solution (100 uM RS peptide, 1 uM ATP, 25 mM Tris pH7.5, 10 mM MgCl2, 0.5 mM EGTA, 2.5 mM DTT, 0.01% Triton X-100 final concentration) was dispensed into 1,536-well assay plates (Greiner, solid black medium-binding plates) with Aurora Discovery BioRAPTR Flying Reagent Dispenser (FRD; Beckton-Dickenson). Using a Kalypsys pin tool equipped with a 1,536-pin tool, 23 nL of compound solution was transferred to the assay plate. Two uL/well Clk4-buffer solution (6.25 nM Clk4, 25 mM Tris pH 7.5, 10 mM MgCl2, 0.5 mM EGTA, 2.5 mM DTT, 0.01% Triton X-100, final concentration) was then added using the FRD yielding a total kinase reaction volume of 4 uL/ well. Then 4 uL/well of detection mixture (4 nM orange fluorescent tracer, 1 ug/mL ADP antibody, final concentration) was then added after an hour and the polarization signal was measured using the EnVision plate reader (PerkinElmer, Waltham, MA) after 30 min of room temperature incubation using the following filters and program settings: BODIPY TMR FP dual Enh mirror (barcode 682); BODIPY-TMR 531 (barcode 105) excitation; BODIPY-TMR FP P/S polarized 595 nm filters (barcodes 210 and 211, respectively); 100% light; 150 flashes; 1.35 G-factor; Detector gains were 685 for the 1st detector; 630 for the 2nd detector.
Potency is read from the fitted curve at half-maximal effect.

Sequence of Dual specificity protein kinase CLK4 (Homo sapiens) (Q9HAZ1 whole entry, looked up): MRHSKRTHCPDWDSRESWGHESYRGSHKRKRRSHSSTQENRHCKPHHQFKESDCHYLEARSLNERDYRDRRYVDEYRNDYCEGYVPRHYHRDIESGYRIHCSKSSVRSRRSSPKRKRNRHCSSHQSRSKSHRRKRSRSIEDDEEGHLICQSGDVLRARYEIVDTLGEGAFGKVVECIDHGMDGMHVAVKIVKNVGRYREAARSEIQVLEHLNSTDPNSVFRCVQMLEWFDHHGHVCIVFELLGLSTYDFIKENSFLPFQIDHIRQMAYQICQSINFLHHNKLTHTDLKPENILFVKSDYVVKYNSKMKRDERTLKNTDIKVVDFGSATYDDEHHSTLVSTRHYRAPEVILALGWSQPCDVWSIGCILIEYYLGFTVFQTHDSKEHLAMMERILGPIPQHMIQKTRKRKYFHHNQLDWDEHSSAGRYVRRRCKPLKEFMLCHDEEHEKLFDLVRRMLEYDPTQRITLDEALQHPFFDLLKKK

Potency, active:
c1ccc(CNc2ncnc3ccc(-c4ccc5c(c4)OCO5)cc23)cc1 35.5 nM
COc1cccc(-c2ccc3ncnc(NCCNC(C)=O)c3c2)c1 282 nM
COc1ccccc1CNc1ncncc1-c1ccc(C(=O)N(C)C)cc1 12600 nM
COc1ccccc1-c1ccc2ncnc(N(C)Cc3ccco3)c2c1 2820 nM
COc1cccc(-c2ccc3ncnc(N(C)C)c3c2)c1 2510 nM

Potency, inactive:
COc1ccccc1-c1cc(Nc2ccn[nH]2)ncn1
CCNc1ncc2nc(C)c(=O)n(C[C@H]3CCCO3)c2n1
c1cncc(CNc2ncncc2-c2ccoc2)c1
c1cncc(CNc2ccnc(-c3cccnc3)n2)c1
COc1cccc(Nc2ncc3nc(-c4ccc(Cl)cc4)c(=O)n(C[C@H]4CCCO4)c3n2)c1
CN(C)Cc1ccccc1-c1nccc(N(C)Cc2ccco2)n1
O=c1c(-c2cccs2)nc2cnc(Nc3ccccc3)nc2n1C[C@H]1CCCO1
CCNc1ncc2nc(-c3cccs3)c(=O)n(Cc3cccs3)c2n1
COc1cccc(Cn2c(=O)c(-c3cccc(C#N)c3)nc3cnc(OC)nc32)c1
COc1ccccc1-c1nc(NCc2cccnc2)c2ccccc2n1
CCNc1ncc2nc(-c3cc(F)cc(F)c3)c(=O)n(Cc3ccc(F)cc3)c2n1
COc1ccc(-n2c(=O)c(-c3ccc(F)cc3)nc3cnc(N4CCNCC4)nc32)cc1
O=c1c(-c2ccccc2)nc2cnc(N3CCOCC3)nc2n1Cc1cccs1
O=c1c(-c2ccc(F)cc2)nc2cnc(N3CCOCC3)nc2n1CCc1ccccc1
COc1ccccc1CNc1nc(-c2ccc3c(c2)OCO3)nc2ccccc12
CCNc1ncc2nc(-c3cccc(C#N)c3)c(=O)n(CCC#N)c2n1
COc1cccc(Cn2c(=O)cnc3cnc(N4CCN(C)CC4)nc32)c1
Cc1cnc(CNc2cc(-c3ccccc3C(F)(F)F)ncn2)cn1
O=c1c(-c2cccc(Cl)c2)nc2cncnc2n1C1CC1
FC(F)(F)c1ccccc1-c1cncnc1NCc1cccnc1
CCNc1ncc2nc(-c3cccc(C#N)c3)c(=O)n(Cc3cccc(OC)c3)c2n1
COc1cccc(Cn2c(=O)c(-c3cn(C)c4ccccc34)nc3cnc(OC)nc32)c1
CN1CCN(c2ncncc2-c2ccc(N(C)C)cc2)CC1
FC(F)(F)c1ccccc1-c1cc(NCc2cccnc2)ncn1
O=c1cnc2cnc(N3CCNCC3)nc2n1C1CC1
COCCn1c(=O)c(-c2cccs2)nc2cnc(N3CCOCC3)nc21
CN1CCN(c2ncc3nc(-c4ccc(F)cc4)c(=O)n(C4CC4)c3n2)CC1
CN(Cc1ccco1)c1ncncc1-c1ccccc1C(F)(F)F
COc1ccc(Oc2ncc3ncc(=O)n(C4CC4)c3n2)cc1
CCNc1ncc2nc(-c3cn(C)c4ccccc34)c(=O)n(Cc3cccs3)c2n1
O=c1c(-c2ccccc2)nc2cnc(Oc3cccc(Cl)c3)nc2n1C1CC1
c1ccc(CNc2cc(-c3ccoc3)ncn2)cc1
CN1CCN(c2ncc3nc(-c4cccc(C#N)c4)c(=O)n(CCC#N)c3n2)CC1
COc1ccc(-c2nc3cnc(N(C)C)nc3n(Cc3cccs3)c2=O)cc1
COc1ccc(CNc2ccnc(-c3cccc(NS(C)(=O)=O)c3)n2)c(OC)c1
